Screening results as filed in PubChem.
TRHR agonist-1: activates the human TRH receptor; P34981; activation, % at 2 µM; AID 493084; 0.18% of 360,000 active; TRHR cells, calcium flux fluo-8, FDSS agonist mode; in the data active = activation above about 30%; also: 0% is about no effect
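Fluo-8-loaded TRHR cells; 10 s baseline, compound added, kinetic Ca2+ fluorescence read 1/s, agonist mode.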
D1 ag: activates the human D1 dopamine receptor. activation, % at 2 µM. P21728. HEK293 T-REx D1 cells, calcium flux, agonist mode. 1% of 360,000 active; in the data active = activation above about 30%; also: 0% is about no effect
Target sequence (P21728 whole entry, looked up): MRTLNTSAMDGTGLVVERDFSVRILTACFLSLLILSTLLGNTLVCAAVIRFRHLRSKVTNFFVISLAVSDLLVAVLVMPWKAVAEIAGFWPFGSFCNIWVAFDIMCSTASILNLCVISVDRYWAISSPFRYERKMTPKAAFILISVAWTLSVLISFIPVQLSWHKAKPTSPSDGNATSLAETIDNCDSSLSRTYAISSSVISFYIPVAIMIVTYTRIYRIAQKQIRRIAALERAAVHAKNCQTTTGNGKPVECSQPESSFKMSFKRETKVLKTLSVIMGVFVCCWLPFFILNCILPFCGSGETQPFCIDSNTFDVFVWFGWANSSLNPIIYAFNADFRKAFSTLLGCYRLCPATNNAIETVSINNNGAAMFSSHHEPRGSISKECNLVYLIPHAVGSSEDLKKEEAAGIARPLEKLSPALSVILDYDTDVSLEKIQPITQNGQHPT
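Inducible HEK293 T-REx D1 cells, force-coupled to calcium signalling, were plated at 4000 cells/well with tetracycline and held overnight at 30 C. After no-wash calcium dye loading, compound-evoked calcium rise over 180 s flagged agonists.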
TRHR enhancer-1: TRH receptor (human) allosteric enhancement | P34981 | enhancement, % at 2 µM | 0.66% of 360,000 active | TRHR cells, fluo-8 calcium fluorescence, EC20 TRH enhancement; in the data active = enhancement above about 30%; also: 0% is about no effect
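TRHR-expressing cells loaded with fluo-8 calcium dye were read kinetically (ex 480/em 530) during compound addition, then stimulated with an EC20 of TRH (10 nM final). Enhancement of the Gq-mediated intracellular calcium response was scored.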
D1 antag: antagonists of human D1 dopamine receptor; HEK293 TREx D1 cells, calcium flux, dopamine EC80; active compounds read low; 3.2% of 360,000 active; AID 504652; activity change, negative = inhibition, % at 10 µM; in the data active = activity change below about -30%; also: % is scaled to controls: 0 for no effect and ±100 for the full control effect
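Antagonism measured as reduced calcium response to an EC80 dopamine addition following 180 s compound pre-read; cells were inducible HEK293 Trex D1 plated overnight at 30 C, read kinetically at 1 cycle/sec.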
D1 PAM: enhances dopamine response at the human D1 receptor. P21728. HEK293 TREx D1 cells, calcium flux, dopamine EC20 potentiation. potentiation, % at 10 µM. 0.036% of 360,000 active; in the data active = potentiation above about 30%; also: 0% is about no effect
TRHR enhancer-2: human TRH receptor allosteric enhancement confirmation; activity change, negative = inhibition, % at 46.1 µM; 970 tested, under 10 active; TRH receptor cell assay, enhancer confirmation qHTS; shares compounds with TRHR enhancer-1;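 also: compound effect scored on response to added TRH at EC20 of 10 nM; 0% is about no effect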
TRHR agonist-2: human TRH receptor agonism confirmation | Potency, µM (top dose mostly 46.1 µM), inactives show at the highest dose activation, actives largely listed as activators | shares compounds with TRHR enhancer-1 | 8% of 970 active | TRHR-expressing cells, agonist activation read-out | AID 493078; also: potency is read from the fitted curve at half-maximal effect; 0% is about no effect; nearly all actives have a fitted effect of over 75% in size
The depositor's hits bear a star. An excerpt weighted towards active compounds, which were near 4.7% of everything screened. Unless noted, calls follow the shape of the dose curve; as a rule, active = well fitted curve in the direction sought with a large enough effect; inconclusive = small, poorly fitted or top-dose-only effect, or another doubt; inactive = no such curve, though single readings can be large; an effect the other way counts as inactive or inconclusive.

`COc1ccccc1NC(=O)C1CCCN(c2ncnc3c2nc2n3CCCCC2)C1` (stereo not given) gave TRHR agonist-1 -1.1, D1 ag 1.2, TRHR enhancer-1 0.7, D1 antag -15.0 and D1 PAM 2.6.
COc1cc(C(=O)NCCOc2cc(C)cc(C)c2)c(Br)c(OC)c1OC was read as TRHR agonist-1 -2.5, D1 ag 10.2, TRHR enhancer-1 21.7, D1 antag 4.4 and D1 PAM -5.7.
CCCCOc1ccc(/C=N/Nc2cc(N3CCOCC3)nc(C)n2)cc1 was read as TRHR agonist-1 -0.2, D1 ag 1.5, TRHR enhancer-1 -0.7, D1 antag 7.5 and D1 PAM -3.2.
For Cc1ccc(NC(=O)c2sc3nc[nH]c(=O)c3c2C)cc1Cl the results were TRHR agonist-1 0.6, D1 ag 1.2, TRHR enhancer-1 10.6, D1 antag 0.8 and D1 PAM -1.4.
Screening CCc1ccccc1NC(=O)NC1CCCCC1 returned TRHR agonist-1 0.1, D1 ag 2.8, TRHR enhancer-1 48.3*, D1 antag 2.4, D1 PAM 0.2, TRHR enhancer-2 -3.0 and TRHR agonist-2 -0.5%.
`CC(=O)Oc1c(Sc2ccccc2[N+](=O)[O-])c(C)nn1C(C)(C)C` gave TRHR agonist-1 -0.4, D1 ag 1.9, TRHR enhancer-1 57.8*, D1 antag 5.7, D1 PAM -0.1, TRHR enhancer-2 -7.3 and TRHR agonist-2 inconclusive.
For Cn1c(-c2cccc(F)c2)nc2c1c(=O)[nH]c(=O)n2Cc1ccccc1 the results were TRHR agonist-1 -0.4, D1 ag 2.1, TRHR enhancer-1 49.0*, D1 antag 1.1, D1 PAM 3.1, TRHR enhancer-2 -3.4 and TRHR agonist-2 -0.7%.
For O=C(Nc1ccc(Br)cc1F)c1ccncc1 the results were TRHR agonist-1 -0.5, D1 ag 0.0, TRHR enhancer-1 0.3, D1 antag -0.6 and D1 PAM 9.7.
For C/C=C/c1ccc(OCCCCNCc2ccco2)c(OC)c1 the results were TRHR agonist-1 -0.5, D1 ag 17.0, TRHR enhancer-1 69.2*, D1 antag 2.9, D1 PAM -3.0, TRHR enhancer-2 inconclusive and TRHR agonist-2 inconclusive.
For CC(=O)Nc1ccc(C(=O)Nc2ccc3c(c2)OCCO3)cc1 the results were TRHR agonist-1 -1.3, D1 ag 1.7, TRHR enhancer-1 0.2, D1 antag 4.0 and D1 PAM 4.0.
Screening COc1ccccc1CN1CCC(CNC(=O)c2cnn(-c3ccc(C)c(C)c3)c2C2CCN(C(=O)OC(C)(C)C)CC2)CC1 returned TRHR agonist-1 0.7, D1 ag 9.4, TRHR enhancer-1 -7.0, D1 antag 26.5 and D1 PAM 2.4.
For CCOc1ccccc1N(CC(=O)N1CCOCC1)S(=O)(=O)c1ccc(SC)cc1 the results were TRHR agonist-1 91.9*, D1 ag 2.0, TRHR enhancer-1 -3.0, D1 antag 20.4, D1 PAM -1.4, TRHR enhancer-2 -7.0 and TRHR agonist-2 2.06µM*.
O=P1(c2ccccc2)C=Cn2c1cc1c2CCCC1 (stereo not given) was read as TRHR agonist-1 0.1, D1 ag 0.4, TRHR enhancer-1 60.1*, D1 antag 7.3, D1 PAM 2.2, TRHR enhancer-2 11.7 and TRHR agonist-2 -0.6%.
For CN(C)C/C=C(\c1ccc(Br)cc1)c1cccnc1 the results were TRHR agonist-1 1.0, D1 ag 14.4, TRHR enhancer-1 -2.6, D1 antag -17.0 and D1 PAM -6.5.
CCOC1=C/C(=C/c2c(N)n3nc(CC(=O)N4CCCCC4)sc3nc2=O)C=CC1=O was read as TRHR agonist-1 61.5*, D1 ag 16.8, TRHR enhancer-1 14.1, D1 antag 15.9, D1 PAM 2.2, TRHR enhancer-2 13.2 and TRHR agonist-2 16.4µM*.
